# Source: PubChem BioAssay
# BAZ2B block – inhibitors of human BAZ2B bromodomain | 360,000 tested, 4.4% active | Potency, µM (highest dose often 114 µM), inactives show at the top dose activity change, negative = inhibition, most hits filed as inhibitors | Q9UIF8 | AlphaScreen BAZ2B-H3K14Ac peptide displacement; note: potency is the fitted concentration of half-maximal effect; % is set by controls: 0 for no effect and ±100 for the full control effect; nearly all actives have a fitted effect of over 60% in size
#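 Multi-concentration screen (max 110 uM) measuring displacement of acetylated histone H3 peptide from BAZ2B by AlphaScreen, using 50 nM protein, 50 nM peptide and 10 ug/mL streptavidin donor plus Ni-chelate acceptor beads.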
# HP1b chromo inh – HP1-beta chromodomain-methylated histone interaction inhibition. Potency, µM (highest dose often 114 µM), inactives show at the highest dose activity change, negative = inhibition, actives largely listed as inhibitors. P83916. AID 540317. AlphaScreen HP1-beta / biotin-H3K9me3 peptide binding. 390,000 tested, 0.56% active; note: potency is the fitted concentration of half-maximal effect; nearly all actives have a fitted effect of over 70% in size
#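 AlphaScreen: HP1-beta (50 nM) preformed 30 min with biotin-H3(1-18)K9me3 peptide (50 nM) in PBS pH 7.4, 0.01% Tween-20. Compound added for 30 min at RT, then streptavidin donor/nickel chelate acceptor beads (10 ug/mL) for 30 min.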
# JMJD2A Tudor inh – JMJD2A Tudor domain (human) inhibition; 390,000 tested, 4.4% active; Potency, µM (highest dose often 114 µM), without a hit: at the top dose activity change, negative = inhibition, most hits filed as inhibitors; AlphaScreen JMJD2A-Tudor / H3K4me3 peptide binding; note: potency is the fitted concentration of half-maximal effect; % is set by controls: 0 for no effect and ±100 for the full control effect; nearly all actives have a fitted effect of over 50% in size
# CtBP-E1A inh – inhibitors of CtBP/E1A interaction; AlphaScreen GST-E1A/His-CtBP binding, 1536-well; hits give low values; activity change, % (test concentration not listed); 340,000 tested, 0.49% active; in the data active = activity change below about -65%; inconclusive = mostly about -30% to -63%; note: % is set by controls: 0 for no effect and ±100 for the full control effect
#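 GST-E1A and His-tagged CtBP (125 nM each as 5X stock) were preincubated with pin-transferred compound for 2 h at 37 °C in the dark, then glutathione donor and nickel acceptor beads were added for 1 h before AlphaScreen reading.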
# Six1-Eya2 inh – blocks human Six1 binding to Eya2; Q15475+O00167; AID 651725; AlphaScreen GST-Six1/His-Eya2 binding, biochemical; hits give low values; 360,000 tested, 0.56% active; activity change, % (test concentration not listed); in the data active = activity change below about -65%; inconclusive = mostly about -30% to -63%; note: % is set by controls: 0 for no effect and ±100 for the full control effect
#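 Compounds are tested against tagged Six1 and Eya2 proteins bridged by glutathione donor and nickel acceptor beads; after a one-hour incubation at 37 °C without light, AlphaScreen emission is recorded.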
# G9a block – G9a (human) methyltransferase inhibition; Q96KQ7; G9a H3K9 monomethylation, AlphaScreen, 2 h; Potency, µM (doses to about 102 µM), for the others: at the highest dose activity, negative = inhibition, most hits filed as inhibitors; 350,000 tested, 8.8% active; AID 504332; note: potency is the fitted concentration of half-maximal effect; % is set by controls: 0 for no effect and ±100 for the full control effect; nearly all actives have a fitted effect of over 75% in size
#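 Quantitative HTS format: methyltransferase activity on a biotin-tagged H3K9 peptide is measured by AlphaScreen, using a rabbit anti-monomethyl-H3K9 antibody with streptavidin donor and anti-IgG acceptor beads. Final levels are 20 nM enzyme, 500 nM peptide, 20 uM SAM; 2 h RT.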
# * = called active by the depositor; ? = inconclusive; nt = no result given; ! = not active in a repeat; [ ] = dose if it differs, or a comment. The list is not random: actives were taken first. Their share in the collection is about 10%. Unless noted, calls come from the whole dose curve; as a rule, active = well fitted inhibition curve with a large enough effect; inconclusive = small, poorly fitted or top-dose-only effect; inactive = no such curve, though single readings can be large or run the other way.
SMILES,BAZ2B block,HP1b chromo inh,JMJD2A Tudor inh,CtBP-E1A inh,Six1-Eya2 inh,G9a block
O=C(O)c1ccccc1-c1nc2ccccc2[nH]1,-28%,13%,?,2,11,45µM*
Cn1c(=O)c2c(nc3n2CC(O)CN3c2ccc(O)cc2)n(C)c1=O (stereo not drawn),-2%,15%,-24%,-5,-5,79µM*
COc1ccc(-n2nc(C(=O)Nc3ccccn3)c3c4ccccc4n(C)c3c2=O)cc1,nt,22%,-17%,nt,nt,-5%[59 µM]
CCNC(=S)N1CCN(Cc2ccc3c(c2)OCO3)CC1,-5%,45%,4%,7,-2,-1%
CCOC(=O)c1[nH]c2ccccc2c1NC(C)=O,-2%,31%,-17%,-2,5,21%[12.7 µM]
Cc1ccc(Cl)cc1NC(=O)CN1C(=O)CCc2ccccc21,-12%,65%,-5%,nt,nt,14%[59 µM]
CCn1cc(C(=O)O)c(=O)c2cc(F)c(N3CCN(C(=S)NC(=O)c4ccc(F)c(F)c4)CC3)cc21,-19%,-1%,-25%,nt,3,50µM*
CCOC(=O)c1ccc(NS(=O)(=O)c2ccc3[nH]c(=O)[nH]c3c2)cc1,0%,-26%,-17%,-6,-4,11µM*
CN(Cc1ccc(N(C)C)cc1)C(=O)c1cc2ccccc2o1,32µM*,?,50µM*,?,?,40µM*
O=C(O)c1ccc(N2C(=O)CC(SC(=Nc3ccccc3)Nc3ccccc3)C2=O)cc1 (stereo not drawn),-5%,21%,-15%,-1,7,17%
CC1CCCCN1C(=O)Cn1cnc2cc([N+](=O)[O-])ccc2c1=O (stereo not drawn),?,-14%,14µM*,-2,4,-6%
COc1cc(/C=C/[N+](=O)[O-])ccc1OC(=O)/C=C/c1ccc(F)cc1,8%,6%,-19%,-90*,?,nt
COc1cccc(-c2cc(C(F)(F)F)n3nc(C)c(-c4ccccc4)c3n2)c1,-17%,12%,-13%,nt,nt,0%[59 µM]
Cc1ccc(C(=O)NC(=S)N2CCN(C)CC2)cc1Br,-25%,38%,-15%,1,2,45µM*
COc1cc(NC(=S)N2CCN(CCO)CC2)c(OC)cc1Cl,-7%,42%,-1%,-1,-3,0%
O=S(=O)(O)c1cc(Cl)cc(N=Nc2ccc(O)cc2O)c1O,nt,?,20µM*,-90*,-92*,nt
CCc1ccc(NC(=O)C(C)Sc2nc(-c3ccco3)c(C#N)c(=O)[nH]2)cc1 (stereo not drawn),?,-13%,?,-17,-11,50µM*
COc1ccc(N2CCN(CC(=O)Nc3cc(C)cc(C)c3)CC2)cc1,?,-20%,?,-28,-20,79µM*
Cn1nc(C(=O)Nc2ccc(S(=O)(=O)N3CCCCC3)cc2)c2ccccc2c1=O,-27%,14%,-19%,0,-2,?
O=C1CSC(=S)N1N=Cc1ccc(OCc2ccccc2)cc1,nt,nt,nt,-21,?,nt
CCOc1ccc(NC(=O)Cn2nc3c(cc2=O)CC(C)CC3)cc1 (stereo not drawn),3%,19%[57 µM],-15%,nt,nt,10%[59 µM]
S=c1[nH]nc(-c2cc3ccccc3o2)n1Cc1ccccc1,?,-16%,-27%,-14,-14,1.1µM*
CC(=O)c1ccc(Nc2cc(C)nc3nc(Cc4ccc(Cl)cc4)nn23)cc1,-7%,15%,-23%,nt,nt,?
Cc1ccccc1C(=O)Oc1cc(-c2ccc3c(c2)OCO3)cc(=O)c2c(C)oc(C)c12,?,1%,-34%,nt,nt,14µM*
Cc1ccc(-c2cc(C(=O)OCC(=O)c3ccccc3)c3cccc(Cl)c3n2)cc1,13%,38%,12%,nt,nt,-8%[59 µM]
SMILES,BAZ2B block,HP1b chromo inh,JMJD2A Tudor inh,CtBP-E1A inh,Six1-Eya2 inh,G9a block
CCN(CC)c1ccc(NC2=C(Cl)C(=O)c3ccccc3C2=O)cc1,2.2µM*,4µM*,2.5µM*,?,?,1.8µM*
COc1ccc(N2CCN(C(=O)CN(c3ccc(OC)cc3)S(=O)(=O)c3ccccc3)CC2)cc1,?,-18%,?,-27,?,40µM*
CS(=O)(=O)c1ccccc1-c1nnc(NC(=O)c2ccco2)o1,50µM*,14%,20µM*,2,-15,14µM*
COc1ccc(C)cc1NC(=O)CN1CCN(S(=O)(=O)c2ccc(C(C)C)cc2)CC1,12%,20%,-9%,-3,-1,-4%[12.7 µM]
COc1cc(/C=C(\CC(=O)O)c2nc3ccccc3s2)cc(OC)c1O,-26%,12%,16µM*,-2,-1,14µM*
CC1=NN(c2ccc(S(=O)(=O)O)cc2C)C(=O)C1,56µM*,42%,50µM*,14,6,25µM*
O=[N+]([O-])c1cc(Br)c(Nc2ccccc2)c([N+](=O)[O-])c1,14µM*,?,20µM*,nt,-4,40µM*
CCC(C)[C@H](NC(=O)NCc1ccc(F)cc1)C(=O)O (stereo partly drawn),0%,17%[57 µM],4%,nt,4,nt
N#Cc1ccccc1OCC(=O)OCC(=O)c1ccc2c(c1)NC(=O)CO2,6%,32%,3%,7,6,50µM*
CN(Cc1ccsc1)C(=O)CCc1nnc(Cc2c[nH]c3ccccc23)o1,-1%,-16%,45µM*,2,0,9%
Cc1ccc(CNc2ncnc3c2c(-c2ccccc2)cn3-c2ccccc2)cc1,-12%,43%,-23%,nt,nt,-4%[59 µM]
Cc1[nH]c2ccccc2c1/C=N/Nc1ccccc1[N+](=O)[O-],5.6µM*,40µM*,22µM*,?,-69*,7.9µM*
O=C1NC[C@H](CCCCN2C[C@H](Cc3ccccc3)N(Cc3ccccc3)C(=O)C2=O)N(CCc2ccccc2)C1=O,nt,nt,nt,1,10,nt
Cc1cccc(OCC(=O)Nc2ccc(N3CCN(C(=O)c4ccco4)CC3)cc2)c1,-38%,0%,-33%,-6,-9,79µM*
COC(=O)CCC(=O)OC1(C)C(=O)C2=CN(c3ccc(OC)cc3)C(c3ccc(OC)cc3)=CC2=C(Br)C1=O (stereo not drawn),nt,?,40µM*,-18,-22,nt
Cc1cccc(C)c1OCc1cc(=O)n2c(-c3ccccc3)csc2n1,2%,35%,-1%,nt,nt,13%[59 µM]
COc1cccc(OC)c1OCCN(C)C,35µM*,?,1µM*,-8,4,?
O=C(COc1ccccc1Cl)Nc1nnc(S(=O)(=O)N2CCCCCC2)s1,-3%,47%,-16%,-24,1,56µM*!
C/C(CC1(O)/C(=N/O)CCc2nonc21)=N\O (stereo not drawn),4%,15%,16µM*,0,3,40µM*
CCN1CCOC(=O)C1CC(=O)Nc1cc(C)ccc1OC (stereo not drawn),-5%,20%,-17%,nt,nt,10µM*
Clc1ccc2[nH]c(-c3ccccc3)cc2c1,-4%,21%,-10%,5,13,9%[59 µM]
Cc1cc2c(s1)c1cnn(Cc3cc(F)ccc3C)c(=O)c1n2C,nt,nt,-5%,nt,nt,nt
